# Source: PubChem (NMMLSC)
# RGS8-Gao reg = RGS8-Galphao binding modulators, primary screen, biochemical, multiplexed bead flow cytometry | actives lie on both sides | response (percent of control binding), % at 10 µM | Guanine nucleotide-binding protein G(o) subunit alpha (Homo sapiens), P09471 | 0.34% of 220,000 active; in the data active = response below about 60% or above about 140%; inactive = in between;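 also: Galphao activated as the GDP aluminium fluoride complex binding bead-coupled RGS8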
# Target sequence (P09471 whole entry, looked up): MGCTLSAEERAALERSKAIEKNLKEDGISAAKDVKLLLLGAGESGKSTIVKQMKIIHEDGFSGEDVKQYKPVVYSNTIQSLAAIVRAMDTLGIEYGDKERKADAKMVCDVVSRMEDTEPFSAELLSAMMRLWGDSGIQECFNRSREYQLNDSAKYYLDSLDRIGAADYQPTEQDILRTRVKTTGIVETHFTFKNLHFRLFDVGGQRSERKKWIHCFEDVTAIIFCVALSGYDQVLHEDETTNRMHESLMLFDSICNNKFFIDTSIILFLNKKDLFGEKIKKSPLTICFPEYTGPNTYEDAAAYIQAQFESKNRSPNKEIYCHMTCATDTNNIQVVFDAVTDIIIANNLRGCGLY
# RGS7-Gao reg = RGS7-Galphao binding modulators, primary screen, biochemical, multiplexed bead flow cytometry. 0.35% of 220,000 active. actives lie on both sides. Guanine nucleotide-binding protein G(o) subunit alpha (Homo sapiens), P09471. binding response (% of control), % at 10 µM; in the data active = binding response below about 49% or above about 150%; inconclusive = no clear call, values can overlap the other calls; inactive = in between;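 also: fluorescent Galphao held in activated GDP-AlF4 state binding bead-coupled RGS7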
# RGS16-Gao HTS = modulators of RGS16 binding to Galphao, primary screen, biochemical, human proteins, multiplexed bead flow cytometry; 0.38% of 220,000 active; AID 1441, 2008; binding response (% of control), % at 10 µM; bead-based flow cytometry RGS16-Galphao binding, fluorescence; actives lie on both sides; Regulator of G-protein signaling 16 (Homo sapiens) + Guanine nucleotide-binding protein …; call rule not given here;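 also: Galphao activated by GDP with aluminum fluoride before binding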
# Target sequence (O15492 whole entry, looked up): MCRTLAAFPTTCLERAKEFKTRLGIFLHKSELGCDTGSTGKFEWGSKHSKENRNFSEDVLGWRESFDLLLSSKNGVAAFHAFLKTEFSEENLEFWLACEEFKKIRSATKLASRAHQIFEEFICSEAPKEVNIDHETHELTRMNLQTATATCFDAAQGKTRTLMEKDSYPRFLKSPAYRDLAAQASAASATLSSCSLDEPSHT
# Target sequence (P09471 whole entry, looked up): as the sequence (P09471 whole entry, looked up) above
# GSH bead fluor = compound fluorescence on glutathione beads, profiling panel, artefact control, biophysical, 488/530 nm, flow cytometry | GSH beads flow cytometry, compound fluorescence 488/530 nm; hits give high values | fluorescence (KMESF) at 10 µM | 0.25% of 190,000 active | AID 1776, 2009; in the data active = fluorescence above about 89;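 also: glutathione beads carrying GST-tagged Bcl family fusion proteins plus one bare bead set; values are compound well signal with DMSO vehicle wells as background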
# Avidin fluor = green autofluorescence of compounds with avidin beads – biophysical, 488/530 nm, flow cytometry, artefact control, profiling panel; compound fluorescence 488/530 nm; hits give high values; fluorescence (KMESF) at 10 µM; 0.38% of 220,000 active; in the data active = fluorescence above about 47
# RGS4-Gao reg = modulators of RGS4 binding to Galphao, primary screen, biochemical, multiplexed bead flow cytometry; 0.33% of 220,000 active; Guanine nucleotide-binding protein G(o) subunit alpha (Homo sapiens), P09471; AID 1415, 2008; binding response (% of control), % at 10 µM; actives lie on both sides; in the data active = binding response below about 49% or above about 150%; inactive = in between;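 also: fluorescent Galphao activated with aluminum fluoride binding bead-coupled RGS4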
# Active calls of the source: *; ? = inconclusive; · = no result given; ! = a repeat was not active; [ ] = another dose, or the depositor's remark. The list is not random: actives were taken first. Their share in the collection is about 1.2%.
SMILES,RGS8-Gao reg,RGS7-Gao reg,RGS16-Gao HTS,GSH bead fluor,Avidin fluor,RGS4-Gao reg
NS(=O)(=O)c1ccc(NS(=O)(=O)c2ccc(NC(=O)c3ccc(-c4ccccc4)cc3)cc2)cc1,110.0,113.4,409.9,13,373*,106.5
Cc1cc(C)n(C(=O)c2c([N+](=O)[O-])c(C)nn2C)n1,99.2,96.3,97.9,150*,6,92.6
CC1=C(C#N)C(=O)NC(=O)/C1=C/c1ccc(-c2ccc(S(N)(=O)=O)cc2)o1,93.0,?,97.5,10,11,102.5
O=C(Nc1cccnc1)c1c(O)c2cccc3c2n(c1=O)CC3,119.6,133.8,125.1,231*,9,170.9*[activator]
Cc1nn(-c2ccccc2)c(N2CCCC2)c1/C=N/NC(=O)c1ccccc1O,105.7,107.5,117.6,14,11,111.5
CCOC(=O)/C(=N/Nc1ccc(C)cc1)S(=O)(=O)c1ccc(Cl)cc1,101.0,102.3,109.2,13,15,105.2
COCCCNC(=O)CSc1ccc(Cl)cc1,98.5,100.8,94.0,11,5,96.0
CS(=O)(=O)NN1C(=O)c2ccccc2NC1c1cccs1 (stereo unspecified),99.3,99.7,101.4,9,5,97.2
Cn1c(=O)c2c(nc(NCCCO)n2CCc2ccccc2)n(C)c1=O,103.6,104.9,104.7,20,50*,101.6
COc1ccc([N+](=O)[O-])cc1N(CC(=O)NC(C(C)C)C(C)C)S(C)(=O)=O,107.9,104.4,117.9,18,11,105.0
CCCCN1C(=O)/C(=C/C=C2\Oc3ccccc3N2CC)SC1=S,102.8,108.3,107.1,16,12,102.4
CCOC(=O)c1sc(NC(=S)NC(=O)C2CCCC2)cc1C,103.0,139.1,103.6,12,49*,105.6
CCN1CCCc2cc(CN(CCN3CCOCC3)C(=S)Nc3cccc(Cl)c3)ccc21,98.2,89.0,101.2,10,5,101.8
Cc1ccc(C(=O)OCC(=O)N2CCc3ccccc32)cc1,105.3,115.0,119.9,10,50*,119.6
CCOc1ccccc1N1CC(C(=O)Nc2ccc3c(c2)OCCO3)CC1=O (stereo unspecified),101.2,?,101.5,12,10,98.5
COc1cccc(NC(=O)c2ccccc2-c2nc(-c3ccccc3)no2)c1,90.6,87.4,88.2,36,15,88.5
CCc1cc2cc(C)ccc2nc1SCC(=O)N1CCN(C(=O)c2ccco2)CC1,105.6,94.9,125.0,254*,7,94.3
CC(c1nnc(SCC(=O)Nc2cccnc2Cl)n1Cc1ccccc1)N(C)C (stereo unspecified),114.9,102.8,134.1,18,9,105.9
COCCNC(=O)C1c2ccccc2C(=O)N(CCOC)C1c1ccc(F)cc1 (stereo unspecified),100.6,103.5,102.6,26,48*,100.3
COc1ccc(CN2C(=O)c3ccccc3C2C(=O)NC2CCCC(C)C2C)c(OC)c1 (stereo unspecified),101.2,104.2,101.6,11,5,99.8
COC(=O)c1cccc(NC(=O)NC23CC4CC(CC(C4)C2)C3)c1,101.5,102.2,101.7,243*,8,100.2
Fc1ccc(NC(=S)N/N=C/c2ccc(F)c(F)c2)cc1,101.6,130.4,110.2,22,80*,105.7
COCCCNC(=O)C(=O)C1C(=O)Nc2ccccc21 (stereo unspecified),99.7,?,100.0,13,11,96.3
CC[C@H](CO)NCCN[C@H](CC)CO,96.3,100.1,92.7,22,12,97.7
Cc1nnc(NC(=O)CSc2nnc(C)n2Cc2ccccc2)s1,96.1,101.7,84.4,14,3,105.1
SMILES,RGS8-Gao reg,RGS7-Gao reg,RGS16-Gao HTS,GSH bead fluor,Avidin fluor,RGS4-Gao reg
Cc1ccc(NC(=O)CSCc2n[nH]c(=O)[nH]2)c(Br)c1,103.1,107.5,107.0,20,10,101.4
COc1cc(/C=N/N(C)c2ccccc2)ccc1O,99.8,98.3,100.8,4,8,98.3
COC(=O)c1csc2c(C(F)(F)F)cc(N3CCN(C(=O)Nc4ccccc4)CC3)nc12,101.9,?,97.1,·,7,96.5
N#Cc1c(N)oc(-c2ccccc2)c1-c1ccccc1,101.2,98.0,99.3,268*,10,100.0
Cc1ccc(CC2C(=O)N(c3nc(C)cc(C)n3)C(=O)C2C)cc1 (stereo unspecified),99.4,99.2,103.2,15,8,105.2
CC(C)c1ccccc1OCCCCCNCCO,99.6,108.9,105.1,23,48*,105.2
COC(=O)CC1C(=O)NCCN1C(=O)CSc1nnc(Nc2ccc(C)cc2)s1 (stereo unspecified),101.0,106.0,103.3,260*,17,99.1
Cc1ccc(NC(=O)CS(=O)CC(=O)NC(C)CCc2ccco2)cc1Cl (stereo unspecified),96.6,115.6,97.8,26,72*,97.3
CC(=O)Nc1nc(CC(C)C)cc(-c2ccco2)c1C#N,100.6,108.9,101.9,21,57*,104.8
O=C(CCc1nc2ccccc2c(=O)[nH]1)NC1CCN(Cc2ccccc2)CC1,106.9,111.4,114.8,256*,9,112.2
CCN1/C(=C/c2ccc3cc(C)ccc3[n+]2CC)Sc2ccccc21,109.6,225.3*[activator],109.8,7,11,168.7*[activator]
C=CCOc1cccc(/C=N/NC(=O)CN(c2cc(Cl)ccc2OC)S(=O)(=O)c2ccc(C)c([N+](=O)[O-])c2)c1,98.2,120.5,121.9,196*,34,116.7
CCCCN1C(=O)c2ccc(C(=O)Nc3c(N)n(CCCC)c(=O)n(C)c3=O)cc2C1=O,100.7,102.9,100.7,271*,8,106.7
C(=N\c1nc2ccccc2n1CCN1CCCCC1)/c1cccs1,103.5,107.7,73.0,270*,5,105.8
Cc1onc(-c2c(Cl)cccc2Cl)c1C(=O)c1ccccc1,106.2,?,104.4,·,3,105.8
CCOC(=O)c1[nH]c(C)c(C(=O)Nc2ccccc2F)c1C,97.3,127.4,104.6,25,108*,102.3
CCCCOc1ccc(S(=O)(=O)Nc2ccc(NC(C)=O)cc2)cc1,107.8,105.6,116.2,129*,5,102.9
CCn1c(SCC(=O)N2CCCCC2C)nnc1-c1ccc(S(=O)(=O)N2CCN(C)CC2)cc1 (stereo unspecified),110.1,107.0,131.7,264*,7,109.9
Cc1nn(C)c(Sc2ccccc2N)c1[N+](=O)[O-],99.6,?,98.0,9,10,105.0
CN1CCN(C(=O)C(C(=O)c2ccc(F)cc2)n2ccccc2=O)CC1 (stereo unspecified),106.9,116.1,113.3,35,59*,108.0
N#CCC(=O)c1ccccc1Oc1ccc(Cl)cc1,101.8,?,100.0,10,13,102.4
